The record followed here is PubChem BioAssay AID743060 (The Scripps Research Institute Molecular Screening Center, 2013).

A short description of this assay: T. brucei methionyl-tRNA synthetase enzyme inhibition – biochemical, radioactivity, round 1, late-stage follow-up (AID 743060). The note with it: purified enzyme, radiolabel aminoacylation, scintillation, 2 h; at 1 µM; stronger effect = higher value.
A word on the inhibition: it is the change of the read-out against control, counted positive when it falls. `O=C(NCc1nc2ccccc2[nH]1)C1=C[C@H](c2csc3ccccc23)C[C@H](OCCCCO)O1`: the inhibition stood at 71.1%.
As for `O=C(NCCc1nc2ccccc2[nH]1)c1ccc(Cl)cc1Cl`, the figure is 61.9%; as for `CCN(CC)C(=O)C(=O)c1cn(CC(=O)N2CCCc3ccccc32)c2ccccc12`, -9.56%.
On to `O=C(Cn1cc(C(=O)C(=O)N2CCCC2)c2ccccc21)Nc1ccccc1`, for which the inhibition is -5.78%.
Take `Cc1ccc2[nH]c3nc(SCC(=O)Nc4ccc(C(F)(F)F)cc4)nnc3c2c1`: the inhibition came to 21.3%.
Regarding `O=C(CC(=O)Nc1cccc(Cl)c1)NN=Cc1ccccc1`, the inhibition came out at 28.2%.
In the case of `Cc1cc2cc(C(=O)N3CCCC(c4nc5ccccc5[nH]4)C3)ccc2o1` (centres undefined), the inhibition worked out at 20.3%.
Then `COc1ccccc1NC(=O)CSc1nnc2c(n1)[nH]c1ccc(C)cc12`, with 19.1%.
`Clc1ccc(OCCSCc2nc3ccccc3[nH]2)cc1`: the inhibition is -2.58%.
For the compound `O=C(NCc1nc2ccccc2[nH]1)C1=C[C@@H](c2ccc(Br)cc2)C[C@@H](OCc2ccc(CO)cc2)O1`, the inhibition is 62.1%.
Then `COc1cccc(NC(=O)C2CC(=O)n3c(nc4ccccc43)N2)c1` (centres undefined), with 5.53%.
`O=C(Cn1cc(C(=O)COc2ccccc2)c2ccccc21)Nc1cccc(C(F)(F)F)c1`: the inhibition was -5.73%.
`CN(Cc1cc(Cl)cc(Cl)c1)[C@H]1C[C@H]2c3[nH]c4ccccc4c3CCN2C(=O)[C@H]1CO`: the inhibition was found to be 95.1%.
Take `CN(CC(=O)Nc1ccc(Cl)cc1)C(=O)c1ccc(-n2cncn2)c([N+](=O)[O-])c1`: the inhibition stood at 38%.
As for `O=C(NCCc1nc2ccccc2[nH]1)c1ccc(Cl)cc1`, the figure is 20.1%; as for `CCc1ccc2c(c1)c1nnc(SCC(=O)Nc3ccc4c(c3)OCO4)nc1n2C`, -1.63%.
As for `CCc1ccc2[nH]c3nc(SCC(=O)NCc4cccc(OC)c4)nnc3c2c1`, the figure is 4.75%; as for `Cc1ccc(NC(=O)CN(C)C(=O)CCSc2ccc(F)cc2)cc1`, -1.05%; as for `Cc1ccc(CNC(=O)CSc2nnc3c(n2)[nH]c2ccc(C)cc23)cc1`, 76.3%.
